Assay results from PubChem BioAssay (Tox21).
Results filed as inconclusive are left out. The source made the active and inactive calls. Calls come from the whole dose curve.

target: Estrogen receptor (Homo sapiens) (UniProt P03372); assay: qHTS assay to identify small molecule agonists of the estrogen receptor alpha (ER-alpha) signaling pathway in the presence of an antagonist (AID 1259383); settings: VM7Luc4E2 cells, ERE-luciferase, +ICI-182,780, 22 h; series mostly up to 92.4 µM; activation: at the top concentration; note: top concentration of the series differs between compounds; nearly all actives have a fitted effect of over 15% in size
Sequence (P03372 whole entry, looked up): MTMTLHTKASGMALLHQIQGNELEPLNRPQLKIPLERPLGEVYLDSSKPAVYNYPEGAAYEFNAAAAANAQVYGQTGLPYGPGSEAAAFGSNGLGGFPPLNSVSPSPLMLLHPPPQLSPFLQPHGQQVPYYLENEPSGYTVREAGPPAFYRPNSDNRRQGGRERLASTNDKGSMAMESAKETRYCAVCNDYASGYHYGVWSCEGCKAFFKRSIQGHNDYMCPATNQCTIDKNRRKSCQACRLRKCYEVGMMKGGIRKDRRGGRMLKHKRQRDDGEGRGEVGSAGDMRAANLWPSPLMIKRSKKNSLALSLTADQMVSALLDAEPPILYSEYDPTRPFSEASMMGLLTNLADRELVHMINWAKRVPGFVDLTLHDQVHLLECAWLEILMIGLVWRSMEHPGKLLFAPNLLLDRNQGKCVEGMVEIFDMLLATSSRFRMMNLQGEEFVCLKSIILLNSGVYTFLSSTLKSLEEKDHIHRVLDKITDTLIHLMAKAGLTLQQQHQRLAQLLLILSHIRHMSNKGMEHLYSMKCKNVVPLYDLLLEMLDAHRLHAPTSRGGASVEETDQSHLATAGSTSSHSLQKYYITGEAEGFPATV
Outline: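 In VM7Luc4E2 cells, 4,000 per well, compounds at 15 concentrations were co-incubated 22hr at 37C with 10.0nM final ICI-182,780. Luminescence from the stably transfected 4×ERE-luciferase reporter was recorded 30min after ONE-Glo addition.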
% is set by controls: 0 for no effect and ±100 for the full control effect.

Which “activation” value does the source give for `CCOC(=O)[C@@](C)(N)Cc1ccc(O)c(O)c1` here?
The value was -1.02% [at 42.5 µM] (inactive).

With `CCC(=O)CC(C)CC` (configuration not stated) as the compound, how does the activation read?
Its activation is -1.38% [at 0.349 µM] (inactive).

Which “activation” value does the source give for `CCCCCCCCC(C)=O` here?
Its value is 0.151% (inactive).

Which “activation” value does the source give for `CCCCCCCCCCc1ccccc1` here?
The value was -0.619% (inactive).

For `Nc1cc(Cl)c([N+](=O)[O-])cc1O`, which “activation” value is on record?
The value was 4.93% (inactive).

For `C/C=C/C(=O)Oc1c(CCCCCC(C)C)cc([N+](=O)[O-])cc1[N+](=O)[O-]`, which “activation” value is on record?
The value was -15.4% (inactive).

With `CC(COC(=O)c1ccccc1)OC(=O)c1ccccc1` (configuration not stated) as the compound, how does the “activation” value read?
Its value is 0.0265% (inactive).

For `C(=C/c1ccccc1)/c1ccccc1`, which “activation” value is on record?
The value was 2% (inactive).

Which “activation” value does the source give for `c1cc[nH]c1` here?
Its value is -0.0544% (inactive).

With `CCCCCCCCCCCCN(CCO)CCO` as the compound, how does the “activation” value read?
Its value is 2.83% (inactive).

Which “activation” value does the source give for `Clc1nc2ccccc2s1` here?
Its value is -0.37% (inactive).

Which “activation” value does the source give for `OCCC(O)CO` (configuration not stated) here?
The value was 0.941% (inactive).

For `NCCCCCCNCCCCCCN`, which “activation” value is on record?
The value was -0.622% (inactive).

With `O=C1NCCN1CCN1CCC(c2cn(-c3ccc(F)cc3)c3ccc(Cl)cc23)CC1` as the compound, how does the “activation” value read?
Its value is -0.0321% [at 42.5 µM] (inactive).

For `O=C(O)c1cccc(Cl)n1`, which “activation” value is on record?
The value was 1.48% (inactive).

For `CCCCCCCCCCCCCCCC`, which “activation” value is on record?
The value was 1.35% (inactive).

For `CC=O`, which “activation” value is on record?
Its value is -15.2% (inactive).

Which “activation” value does the source give for `CCO[Si](C)(C)OCC` here?
Its value is 0.297% (inactive).

With `O=C=NCc1cccc(CN=C=O)c1` as the compound, how does the activation read?
The activation was 0.099% [at 19 µM] (inactive).

Which “activation” value does the source give for `NC(=O)c1nc(-c2cccc(-c3cc(F)ccc3OCC(F)(F)C(F)(F)F)c2)n[nH]1` here?
Its value is 0.758% (inactive).

For `CO[Si](CCC1CCC2OC2C1)(OC)OC` (configuration not stated), which “activation” value is on record?
The value was -1.26% (inactive).

For `ClC/C=C\CCl`, which “activation” value is on record?
Its value is 0.678% (inactive).

Which “activation” value does the source give for `CC(=O)OC1CCCCC1` here?
The value was -0.95% (inactive).

For `Cc1ccc(CCn2c3c(c4cc(Cl)ccc42)CN(C)CC3)cn1`, which “activation” value is on record?
Its value is -0.844% [at 42.5 µM] (inactive).

With `CCc1cccc(C)c1` as the compound, how does the “activation” value read?
The value was -0.3% (inactive).

For `O=C(O)Cc1ccc(OCCNC[C@H](O)c2ccccc2)cc1`, which “activation” value is on record?
Its value is -0.0878% [at 42.5 µM] (inactive).

For `CCC(C)C(=O)OC` (configuration not stated), which “activation” value is on record?
The value was -1.55% (inactive).

With `CCN(CC)c1cccc(C)c1` as the compound, how does the “activation” value read?
The value was 0.273% (inactive).

Which “activation” value does the source give for `CCCCCCCC(=O)OCC` here?
The value was 1.54% (inactive).

With `OCCCc1cccnc1` as the compound, how does the “activation” value read?
Its value is -0.12% (inactive).

Which “activation” value does the source give for `CCCCCCCCCCCCCC[n+]1ccccc1` here?
The value was -15.8% (inactive).

With `Cc1cc(C)c(C=O)c(C)c1` as the compound, how does the “activation” value read?
The value was -1.16% (inactive).

With `COc1cccc(CCc2ccccc2OCC(CN(C)C)OC(=O)CCC(=O)O)c1` (configuration not stated) as the compound, how does the “activation” value read?
Its value is -0.927% [at 42.5 µM] (inactive).

tested on: not listed separately; assay: qHTS assay to identify small molecule agonists or antagonists of the thyroid stimulating hormone receptor (TSHR) signaling pathway - wild type cell line counter screen (AID 1259384); settings: HEK293 wild type, cAMP HTRF counter-screen, active compounds read high; series mostly up to 92.4 µM; cAMP activity change: at the top concentration
Outline: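 Counter screen in untransfected Hek293: compounds (15-point titration, triplicate) plus phosphodiesterase inhibitor Ro20-1724 added after 18 h plating; 30 min RT. Intracellular cAMP via competitive d2/cryptate immunoassay, 1 h incubation.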

For `CCOC(=O)[C@@](C)(N)Cc1ccc(O)c(O)c1`, which “cAMP activity change” value is on record?
The value was -4.28% [at 42.5 µM] (inactive).

With `CCC(=O)CC(C)CC` (configuration not stated) as the compound, how does the cAMP activity change read?
The cAMP activity change was -1.63% [at 0.349 µM] (inactive).

With `CCCCCCCCC(C)=O` as the compound, how does the “cAMP activity change” value read?
Its value is 5.58% (inactive).

With `Nc1cc(Cl)c([N+](=O)[O-])cc1O` as the compound, how does the “cAMP activity change” value read?
Its value is -1.9% (inactive).

Which “cAMP activity change” value does the source give for `C/C=C/C(=O)Oc1c(CCCCCC(C)C)cc([N+](=O)[O-])cc1[N+](=O)[O-]` here?
The value was 1.77% (inactive).

Which “cAMP activity change” value does the source give for `COC(=O)C1=C(C)NC(C)=C(C(=O)OCCCN2CCC(c3ccccc3)(c3ccccc3)CC2)C1c1cccc([N+](=O)[O-])c1` (configuration not stated) here?
Its value is 6.61% [at 42.5 µM] (inactive).

With `CC(COC(=O)c1ccccc1)OC(=O)c1ccccc1` (configuration not stated) as the compound, how does the “cAMP activity change” value read?
The value was 1.11% (inactive).

With `C(=C/c1ccccc1)/c1ccccc1` as the compound, how does the “cAMP activity change” value read?
The value was -3.16% (inactive).

For `c1cc[nH]c1`, which “cAMP activity change” value is on record?
Its value is -0.0644% (inactive).

Which “cAMP activity change” value does the source give for `CCCCCCCCCCCCN(CCO)CCO` here?
The value was -0.732% (inactive).

Which “cAMP activity change” value does the source give for `Clc1nc2ccccc2s1` here?
The value was 0.299% (inactive).

Which “cAMP activity change” value does the source give for `OCCC(O)CO` (configuration not stated) here?
The value was -2.31% (inactive).

Which “cAMP activity change” value does the source give for `O=C1NCCN1CCN1CCC(c2cn(-c3ccc(F)cc3)c3ccc(Cl)cc23)CC1` here?
Its value is 3.24% [at 42.5 µM] (inactive).

With `Cc1c(C(=O)O)cccc1[N+](=O)[O-]` as the compound, how does the “cAMP activity change” value read?
Its value is 3.18% (inactive).

With `O=C(O)c1cccc(Cl)n1` as the compound, how does the “cAMP activity change” value read?
Its value is -1.2% (inactive).

For `CCCCCCCCCCCCCCCC`, which “cAMP activity change” value is on record?
Its value is 1.79% (inactive).

With `CC=O` as the compound, how does the “cAMP activity change” value read?
The value was 2.02% (inactive).

Which “cAMP activity change” value does the source give for `CCO[Si](C)(C)OCC` here?
Its value is 6.91% (inactive).

Which cAMP activity change does the source give for `O=C=NCc1cccc(CN=C=O)c1` here?
The cAMP activity change was -0.613% [at 18.9 µM] (inactive).

With `NC(=O)c1nc(-c2cccc(-c3cc(F)ccc3OCC(F)(F)C(F)(F)F)c2)n[nH]1` as the compound, how does the “cAMP activity change” value read?
The value was 5.72% (inactive).

With `CO[Si](CCC1CCC2OC2C1)(OC)OC` (configuration not stated) as the compound, how does the “cAMP activity change” value read?
The value was 0.621% (inactive).

With `ClC/C=C\CCl` as the compound, how does the “cAMP activity change” value read?
The value was -2.52% (inactive).

With `CC(=O)OC1CCCCC1` as the compound, how does the “cAMP activity change” value read?
The value was -7.08% (inactive).

Which “cAMP activity change” value does the source give for `c1ccc(Sc2ccccc2)cc1` here?
Its value is 4.37% (inactive).

Which “cAMP activity change” value does the source give for `Cc1ccc(CCn2c3c(c4cc(Cl)ccc42)CN(C)CC3)cn1` here?
The value was -3.63% [at 42.5 µM] (inactive).

For `CCc1cccc(C)c1`, which “cAMP activity change” value is on record?
Its value is 4.04% (inactive).

With `O=C(O)Cc1ccc(OCCNC[C@H](O)c2ccccc2)cc1` as the compound, how does the “cAMP activity change” value read?
The value was 0.416% [at 42.5 µM] (inactive).

For `CCC(C)C(=O)OC` (configuration not stated), which “cAMP activity change” value is on record?
Its value is 7.07% (inactive).

For `CCN(CC)c1cccc(C)c1`, which “cAMP activity change” value is on record?
Its value is -6.15% (inactive).

Which “cAMP activity change” value does the source give for `CCCCCCCC(=O)OCC` here?
Its value is -0.944% (inactive).

Which “cAMP activity change” value does the source give for `OCCCc1cccnc1` here?
The value was -0.0766% (inactive).

For `CCCCCCCCCCCCCC[n+]1ccccc1`, which “cAMP activity change” value is on record?
The value was 0.733% (inactive).

With `Cc1cc(C)c(C=O)c(C)c1` as the compound, how does the “cAMP activity change” value read?
The value was -0.21% (inactive).

For `COc1cccc(CCc2ccccc2OCC(CN(C)C)OC(=O)CCC(=O)O)c1` (configuration not stated), which “cAMP activity change” value is on record?
The value was 0.0201% [at 42.5 µM] (inactive).
